Assays:
Conditions in all cases: concentration: 1 μM, replicates: in singlicate; n = 1
PKN1 = test system: PKN1
PKN2 = test system: PKN2
PLK1 = test system: PLK1
PLK2 = test system: PLK2
PLK3 = test system: PLK3
PLK4 = test system: PLK4
PRKCD = test system: PRKCD
PRKCE = test system: PRKCE
PRKCH = test system: PRKCH
PRKCI = test system: PRKCI
PRKCQ = test system: PRKCQ
PRKD1 = test system: PRKD1
PRKD2 = test system: PRKD2
PRKD3 = test system: PRKD3
PRKG1 = test system: PRKG1
PRKG2 = test system: PRKG2
PRKR = test system: T1, PRKR
T1 construct: gene EIF2AK2

PRKX = test system: PRKX
PRP4 = test system: PRP4
PYK2 = test system: T2, PYK2
T2 construct: gene PTK2B
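Note: KINOMEscan kinase panel screen.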

SMILES | %Inh (PKN1) [%] | %Inh (PKN2) [%] | %Inh (PLK1) [%] | %Inh (PLK2) [%] | %Inh (PLK3) [%] | %Inh (PLK4) [%] | %Inh (PRKCD) [%] | %Inh (PRKCE) [%] | %Inh (PRKCH) [%] | %Inh (PRKCI) [%] | %Inh (PRKCQ) [%] | %Inh (PRKD1) [%] | %Inh (PRKD2) [%] | %Inh (PRKD3) [%] | %Inh (PRKG1) [%] | %Inh (PRKG2) [%] | %Inh (PRKR) [%] | %Inh (PRKX) [%] | %Inh (PRP4) [%] | %Inh (PYK2) [%]
Cc1c(Cn2ccn3c(=O)cc(N4CCOCC4)nc23)cccc1C(F)(F)F [GSK2289044] | 20 | 5 | 0 | 0 | 0 | 0 | 0 | 0 | 8 | 0 | 3 | 6 | 19 | 0 | 0 | 9 | 4 | 25 | 0 | 0
COc1cc(Nc2nccc(N3CCC(NC(=O)Nc4cc(C)ccc4C)C3)n2)cc(OC)c1OC (stereo not shown) [GSK1379762] | 41 | 0 | 0 | 0 | 0 | 28 | 0 | 0 | 7 | 33 | 0 | 0 | 0 | 37 | 0 | 0 | 0 | 41 | 43 | 3
Cl.c1ccc(-c2n[nH]cc2-c2ccnc(-c3ccc(CN4CCOCC4)cc3)c2)nc1 [GW776245] | 0 | 0 | 17 | 0 | 4 | 0 | 11 | 0 | 0 | 48 | 0 | 62 | 44 | 28 | 0 | 16 | 0 | 0 | 0 | 14
O=C1NC(=O)C(N2CCc3ccccc32)=C1c1ccccc1Cl [SB-373598] | 0 | 13 | 14 | 0 | 0 | 12 | 19 | 3 | 30 | 0 | 7 | 12 | 3 | 0 | 36 | 12 | 5 | 12 | 0 | 0
Fc1cc(Cl)ccc1Nc1ccnc2cc(-c3ccc(CN4CCCCC4)o3)ccc12 [GW560116] | 0 | 0 | 0 | 0 | 0 | 51 | 0 | 5 | 0 | 0 | 0 | 0 | 0 | 0 | 0 | 0 | 0 | 0 | 21 | 0
Clc1cc(Cl)cc(Nc2ccnc(Nc3cc(Cl)cc(Cl)c3)n2)c1 [GSK175726] | 31 | 0 | 0 | 3 | 1 | 78 | 7 | 13 | 22 | 15 | 0 | 0 | 12 | 0 | 0 | 12 | 14 | 10 | 6 | 19
Cc1ccccc1-n1cnc2c(N)ncnc21 [SKF-97510] | 0 | 0 | 0 | 0 | 0 | 0 | 0 | 0 | 0 | 0 | 0 | 0 | 0 | 4 | 0 | 0 | 0 | 0 | 0 | 0
Cc1cc(N2Cc3ccccc3C2)nc(Nc2ccc(S(=O)(=O)N3CCOCC3)cc2)n1.Cl [GSK1669917] | 0 | 0 | 0 | 8 | 0 | 0 | 0 | 3 | 10 | 17 | 0 | 0 | 0 | 0 | 0 | 0 | 0 | 0 | 16 | 0
CCn1c(-c2cccnc2O)nc2cnccc21 [SB-736715] | 0 | 0 | 0 | 0 | 0 | 0 | 2 | 3 | 0 | 0 | 0 | 0 | 0 | 0 | 0 | 0 | 0 | 0 | 0 | 0
COc1cc2ncnc(Nc3ccc4nc(-c5ccccc5)[nH]c4c3)c2cc1OC.Cl [GW282450] | 0 | 0 | 9 | 0 | 0 | 94.5 | 14 | 17 | 0 | 31 | 11 | 0 | 5 | 7 | 0 | 13 | 13 | 5 | 10 | 7
Fc1cccc(COc2nnc(-c3ccc4c(c3)CCO4)o2)c1 | 0 | 0 | 0 | 9 | 11 | 12 | 12 | 0 | 0 | 0 | 22 | 0 | 1 | 0 | 0 | 0 | 0 | 0 | 8 | 10
CS(=O)(=O)c1ccc(-c2c(-c3ncn[nH]3)sc(N3CCOCC3)c2C#N)cc1 | 17 | 0 | 8 | 8 | 16 | 28 | 41 | 42 | 5 | 24 | 0 | 19 | 11 | 14 | 12 | 6 | 0 | 32 | 0 | 0
Cl.Oc1ccc(-c2nc(-c3ccccc3)[nH]c2-c2ccncc2)cc1 [SB-428218] | 0 | 0 | 0 | 0 | 0 | 0 | 0 | 33 | 0 | 12 | 0 | 0 | 9 | 0 | 12 | 0 | 0 | 0 | 57 | 0
O=C(Nc1n[nH]c2cc(-c3cccc(F)c3F)ccc12)C1CC1 [SB-733894] | 39 | 6 | 0 | 26 | 13 | 22 | 7 | 0 | 0 | 21 | 19 | 0 | 0 | 0 | 0 | 0 | 3 | 0 | 4 | 0
Cc1cccc(-c2nc(C)cc(Nc3ccncc3)n2)n1 [GSK257997] | 0 | 0 | 5 | 0 | 0 | 1 | 15 | 0 | 5 | 12 | 0 | 78 | 80 | 85 | 0 | 6 | 0 | 1 | 13 | 0
Nc1ncnc2[nH]c(-c3ccccc3)nc12 [AH5015] | 0 | 0 | 2 | 16 | 0 | 99.9 | 0 | 14 | 18 | 0 | 0 | 0 | 0 | 9 | 6 | 0 | 0 | 0 | 30 | 0
CS(=O)(=O)c1ccc(-c2nc3n(c2-c2ccncc2)CCC3)cc1 [SKF-105942] | 8 | 0 | 0 | 22 | 0 | 11 | 0 | 18 | 1 | 2 | 0 | 3 | 0 | 0 | 0 | 5 | 0 | 2 | 11 | 0
CC(=O)Nc1nc2cnc(Nc3cc(NC(=O)c4cccc(CCC#N)c4)ccc3C)nc2s1 | 12 | 0 | 0 | 8 | 14 | 9 | 8 | 0 | 0 | 32 | 9 | 0 | 2 | 12 | 15 | 10 | 8 | 13 | 1 | 0
COc1ccc(CNC(=O)NC2CCN(c3ccnc(Nc4cc(OC)c(OC)c(OC)c4)n3)C2)cc1 (stereo not shown) [GSK1379748] | 0 | 0 | 0 | 0 | 0 | 19 | 0 | 14 | 0 | 30 | 0 | 0 | 0 | 0 | 0 | 11 | 14 | 17 | 43 | 0
O=c1cc(N2CCOCC2)nc2n(Cc3cccc(Cl)c3Cl)ccn12 [GSK2286295] | 0 | 0 | 10 | 0 | 0 | 0 | 0 | 0 | 20 | 48 | 14 | 0 | 20 | 0 | 0 | 0 | 0 | 0 | 0 | 0

From article PMC5540273 (PLoS ONE, 2017)
